Records with an inconclusive call do not appear. Active and inactive are the calls of the source. The call rests on the fitted dose curve.
Assays:
[1] = Primary qHTS for inhibitors of SARS-S pseudo-typed particle cell entry (AID 1479145); further: nearly all actives have a fitted effect of over 45% in size
[2] = Primary qHTS for Huh7 cytotoxicity: counterscreen for inhibitors of MERS-S pseudotyped particle cell entry (AID 1479147)
[3] = Primary qHTS for inhibitors of MERS-S pseudo-typed particle cell entry (AID 1479149); further: nearly all actives have a fitted effect of over 60% in size
[4] = Primary qHTS for Vero E6 cytotoxicity: counterscreen for inhibitors of SARS-S pseudo-typed particle cell entry (AID 1479150)

Measured: Potency

O=C(O)Cc1sc(-c2ccccc2)nc1-c1ccc(Cl)cc1
inactive: all assays above

CCCC(=O)O[C@]1(C(=O)COC(=O)CC)CC[C@H]2[C@@H]3CCC4=CC(=O)CC[C@]4(C)[C@H]3[C@@H](O)C[C@@]21C
inactive: all assays above

c1ccc2sc(SSc3nc4ccccc4s3)nc2c1
inactive: all assays above

CCCNC(C)C(=O)Nc1ccccc1C (stereo not drawn)
inactive: all assays above

N[C@@H](CCC(=O)N[C@@H](CS)C(=O)NCC(=O)O)C(=O)O
inactive: all assays above

OC[C@H]1O[C@@H](n2cnc3c2NC=NC[C@H]3O)C[C@@H]1O
inactive: all assays above

NS(=O)(=O)c1cc2c(cc1C(F)(F)F)NC(Cc1ccccc1)NS2(=O)=O (stereo not drawn)
inactive: all assays above

COc1cc(NS(=O)(=O)c2ccc(N)cc2)nc(C)n1
inactive: all assays above

CN[C@@H]1[C@H](O)[C@H](NC)[C@H]2O[C@@]3(O)C(=O)C[C@@H](C)O[C@H]3O[C@@H]2[C@H]1O
inactive: all assays above

O=C(O)c1cccnc1
inactive: all assays above

Cc1cc(O)cc(C)c1Cl
inactive: all assays above

Nc1nc(/C(=C/CC(=O)O)C(=O)N[C@@H]2C(=O)N3C(C(=O)O)=CCS[C@H]23)cs1
inactive: all assays above

— PubChem BioAssay (NCATS)
